# Screens deposited in PubChem by National Center for Advancing Translational Sciences (NCATS).
# Rows were chosen to be rich in hits. Some 2.3% of all compounds tested hit in one or more screens of this group.
# IDH1 R132H inh: blocks human mutant IDH1 R132H enzyme. IDH1-R132H enzyme, NADPH consumption, diaphorase/resazurin fluorescence. Potency, µM (top dose mostly 76.6 µM), for the others: at the highest dose activity change, negative = inhibition, most hits filed as inhibitors. hit rate 0.093% among 390,000. AID 602179; note: potency is the fitted concentration of half-maximal effect; % is set by controls: 0 for no effect and ±100 for the full control effect; nearly all actives have a fitted effect of over 65% in size
# Target sequence (O75874 whole entry R132H, stated change not applied): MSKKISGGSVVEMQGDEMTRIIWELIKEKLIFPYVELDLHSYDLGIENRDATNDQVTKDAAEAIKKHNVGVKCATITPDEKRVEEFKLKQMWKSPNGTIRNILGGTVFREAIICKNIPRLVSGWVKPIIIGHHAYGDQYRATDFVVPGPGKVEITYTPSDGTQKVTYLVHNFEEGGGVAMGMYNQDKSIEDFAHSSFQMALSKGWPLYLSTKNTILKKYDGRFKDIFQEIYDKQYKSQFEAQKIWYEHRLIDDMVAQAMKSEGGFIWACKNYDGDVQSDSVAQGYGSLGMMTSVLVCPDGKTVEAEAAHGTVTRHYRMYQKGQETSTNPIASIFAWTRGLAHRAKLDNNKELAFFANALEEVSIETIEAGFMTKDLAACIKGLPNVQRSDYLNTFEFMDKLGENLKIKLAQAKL
#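 IDH1-R132H (0.5 ug/mL dispensed) in pH 7.5 Tris buffer was preincubated 30 min with compound, then given a substrate mix of 0.016 mM NADPH and 2 mM alpha-KG for 80 min at room temperature; remaining NADPH was read by diaphorase/resazurin fluorescence.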
# Nrf2 activator: activators of Nrf2 (ARE) signaling | AREc32 ARE-luciferase reporter (MCF7-derived line), luminescence, 24 h | Potency, µM (highest dose often 46.1 µM), inactives show at the highest dose activation, usual class: activators | hit rate 0.31% among 410,000 | AID 624171; note: potency is the fitted concentration of half-maximal effect; % of control where 0% means no effect; nearly all actives have a fitted effect of over 65% in size
#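 For detection, Steady-Glo was added and plates sat 30 min at RT; before that, AREc32_Fluc cells grown overnight in OPTI-MEM/5% FBS had been treated with 23 nL compound for 24 hr at 37 deg C.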
# Giardia kill: Giardia lamblia killing | Giardia lamblia trophozoite viability | activity change, % at 7.66 µM, hits read low | hit rate 0.15% among 340,000; in the data active = activity change below about -80%; inconclusive = between about -30% and that limit;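 note: parasites exposed to compound for two days anaerobically before the ATP read; % is set by controls: 0 for no effect and ±100 for the full control effect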
#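 Giardia trophozoites, 100 cells per well, were exposed to compounds for 48 hrs at 37 deg C under anaerobic conditions; viability was then read as ATP content by bioluminescence after 15-30 min at room temperature.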
# Apoferritin bind: binds horse apoferritin like a general anesthetic; apoferritin/1-aminoanthracene competitive binding, fluorescence; Potency, µM (titrated, usually from 77.5 µM), for the others: top-dose activity change, negative = displacement, usual class: inhibitors; hit rate 0.074% among 350,000; note: potency is the fitted concentration of half-maximal effect; % is set by controls: 0 for no effect and ±100 for the full control effect; nearly all actives have a fitted effect of over 20% in size
# Target sequence (P02791 2-175 limits assumed): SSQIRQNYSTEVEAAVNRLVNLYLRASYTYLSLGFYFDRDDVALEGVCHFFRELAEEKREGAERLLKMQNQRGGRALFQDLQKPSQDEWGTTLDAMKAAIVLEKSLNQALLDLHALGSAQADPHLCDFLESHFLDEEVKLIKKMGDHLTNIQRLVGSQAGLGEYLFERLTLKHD
#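 Probe: 1-aminoanthracene (50% saturated, PBS). Protein: horse-spleen apoferritin, 10 uM. Incubation: 10 min, room temperature. Detection: 380 nm excitation, 535 nm emission. Analysis: normalized response, four-parameter Hill.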
# A549 viability: counter-screen for Nrf2 inhibitors: cytotoxicity in A549 cells; A549 ARE-Fluc cells, CellTiter-Fluor viability, 18-24 h; AID 504648; Potency, µM (top dose mostly 46 µM), for the others: at the top dose activity change, negative = cytotoxicity, most hits filed as inhibitors; hit rate 0.16% among 390,000; note: potency is the fitted concentration of half-maximal effect; % is set by controls: 0 for no effect and ±100 for the full control effect
#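 A549 ARE_Fluc cells in 5% FBS OPTI-MEM were exposed to compounds in concentration-response for 18-24 h at 37 deg C. Viability was read by CellTiter-Fluor fluorescence (Ex 405/Em 525) after 30 min, before the luciferase read.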
# Nrf2 block: Nrf2 pathway inhibition | A549 ARE-Fluc reporter, luciferase luminescence, 18-24 h | Potency, µM (doses to about 46 µM), for inactives: at the top dose activity change, negative = inhibition, most hits filed as inhibitors | hit rate 2.1% among 360,000; note: potency is the fitted concentration of half-maximal effect; % is set by controls: 0 for no effect and ±100 for the full control effect; nearly all actives have a fitted effect of over 60% in size
#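 In this cell-based qHTS, ARE-driven firefly luciferase in A549 cells reports Nrf2 activity; the luminescent signal after BugLite lysis is the measured value, with a prior CellTiter-Fluor read for cell health.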
# * hit, by the source's call; ? = inconclusive; · = no result shown; [ ] = dose if it differs, or a comment. Unless noted, calls come from the whole dose curve; as a rule, active = well fitted curve in the direction sought with a large enough effect; inconclusive = small, poorly fitted or top-dose-only effect, or another doubt; inactive = no such curve, though single readings can be large; an effect the other way counts as inactive or inconclusive.
SMILES,IDH1 R132H inh,Nrf2 activator,Giardia kill,Apoferritin bind,A549 viability,Nrf2 block
Cc1ccc(/C=C/S(=O)(=O)Nc2ccc(C)cc2)cc1,6.7%,0.0%,-10.4,-19.7%,-4.0%,-0.4%
COc1ccc(NC(=S)NC(NC(=O)c2cccc3ccccc23)C(Cl)(Cl)Cl)c([N+](=O)[O-])c1 (configuration not stated),-4.6%,0.8%,9.5,?,?,25.9µM*
CSc1ccc(CCNC(=O)Cn2ccc3cc(S(=O)(=O)N4CCCCCC4)ccc32)cc1,-3.2%,2.4%,·,101.0%,-9.7%,?
O=C(NCc1ccccc1Cl)C1CCCN(c2ncnc3onc(-c4ccc(F)cc4)c23)C1 (configuration not stated),-9.6%,5.0%,·,-4.4%,2.3%,7.7%
COc1ccc(C(=O)N(Cc2ccccc2)Cc2ccco2)c(O)c1,·,·,·,·,1.7%,27.7%
Cc1ccccc1N(C(=O)c1snc(C(N)=O)c1N)C(C(=O)NCc1ccccc1)c1ccc(O)cc1 (configuration not stated),-8.8%,8.1%,3.1,44.9%,?,?
Cc1ccc(N2CC(C(=O)Nc3ncc([N+](=O)[O-])s3)CC2=O)cc1 (configuration not stated),0.0%,0.5%,-85.3*,-8.5%,-13.8%,-5.4%
N#CCCn1cc(/C=C2\NC(=S)N(c3ccccc3)C2=O)c(-c2ccc(-c3ccccc3)cc2)n1,16.3%,0.5%,-4.1,-12.5%,20.6µM*,18.4µM*
CCN(c1ccccc1)S(=O)(=O)c1ccc(C(=O)Nc2nnc(C3CC3)o2)cc1,-10.9%,-0.2%,12.3,-13.8%,?,11.6µM*
Cc1cc(C)c2c(N)c(C(=O)Nc3ncc(C)s3)sc2n1,10.7%,-1.4%,-107.6*,114.8%,9.6%,?
O=c1c2cc([N+](=O)[O-])cc([N+](=O)[O-])c2[nH]n1-c1ccccc1,23.8%,3.0%,5.6,-2.7%,16.4µM*,2.4%
O=C(CSc1nnc(-c2ccccc2)c(-c2ccccc2)n1)NC1CCCCC1,-24.7%,-0.3%,·,-7.8%,-14.9%,?
CCOC(=O)c1c(S(=O)(=O)N2CCC(C(=O)Nc3ccc(OCC)cc3)CC2)c(C)n(C)c1C,26.7%,0.4%,·,10.7%,-0.9%,·
Cc1ccc(S(=O)(=O)Nc2cc3c(cc2N2CCOCC2)n(C)c(=O)n3C)c(C)c1,-8.5%,0.8%,·,-12.2%,0.1%,-11.7%
CCOC(=O)c1ccccc1NC(=O)Cn1c(=O)n(-c2cccc(C)c2)c(=O)c2c1c1cc(C)ccc1n2C,-4.1%,-0.1%,·,-3.0%,8.8%,9.7%[9.27 µM]
Cc1ccc(S(=O)(=O)N2CCN(C(=O)c3ccc(COc4ccccc4)o3)CC2)cc1,0.4%,-0.3%,-1.0,·,-3.6%,23.1µM*
CSC1(SC2=NCCN2)SC2(NCCN2)S1,0.7%,23.9%,3.2,·,7.31µM*,8.2µM*
CC(C)(C)c1ccc(C(=O)Nc2ccc(CN3CCS(=O)(=O)CC3)cc2)cc1,0.2%,-0.7%,-16.4,-17.5%,-11.0%,7.31µM*
O=C(C1CCCCC1)N(Cc1cccnc1)c1nc2c(F)cc(F)cc2s1,-11.4%,-0.9%,·,-6.8%,0.0%,·
NC(=S)n1[nH]c(-c2ccc([N+](=O)[O-])cc2)c(N=Nc2cccc([N+](=O)[O-])c2)c1=O,-14.4%,3.5%[9.22 µM],10.5,-8.3%,?,16.4µM*
Cc1cc(=O)oc2cc(OCc3ccc(C(=O)N4CCN(c5ccccc5)CC4)cc3)ccc12,1.7%,4.6%,-13.1,3.5%,-7.9%,18.4µM*
COc1ccccc1N1CCN(C(=O)c2sc3nc(C)nc(N4CCN(c5ccccn5)CC4)c3c2C)CC1,0.5%,1.7%,-27.5,-15.4%,-23.2%,14.6µM*
CCc1ccc(NC(=O)CC(NCc2cccnc2)C(=O)O)cc1 (configuration not stated),0.0%,-1.8%,·,2.6%,3.1%,4.7%
COC(=O)Cc1ccc(NC(=O)c2ccc(C(C)(C)C)cc2)cc1,0.6%,-1.6%,?,-19.2%,?,2.06µM*
CC[n+]1c(/C=C2\C=C(C)CC(C)(C)C2)sc2ccccc21,9.9%,?,-15.9,?,-13.4%[1.84 µM],16.4µM*
SMILES,IDH1 R132H inh,Nrf2 activator,Giardia kill,Apoferritin bind,A549 viability,Nrf2 block
Fc1ccc(N=C2NN=C(c3cc(F)ccc3F)CS2)cc1,11.2µM*,20.9%,-0.4,1.7%,?,?
Cc1nc2cc(-c3ccccc3)nn2c(C)c1CCC(=O)N1CCN(c2ccc(F)cc2)CC1,3.5%,-2.2%,·,-11.6%,-4.8%,5.17µM*
CCC(C)c1cc([N+](=O)[O-])cc([N+](=O)[O-])c1OC(C)=O (configuration not stated),·,·,·,144.2%,·,·
CO[C@H]1COC(=O)CCC[C@H](C)[C@H](OC)COC(=O)C/C=C\[C@@H]1C,·,·,·,0.8%[15.3 µM],·,·
CCN(CC)Cc1nc2nc(Cl)c(Cl)nc2[nH]1,8.1%,-0.7%,·,·,·,·
Cc1c(CCC(=O)N[C@@H](C)C(=O)O)c(=O)oc2cc3oc4c(c3cc12)CCCC4,7.6%,-3.0%,20.4,5.2%,-0.2%,?
O=C(NCc1ccccc1Cl)c1ccc(CS(=O)(=O)c2ccc(Br)cc2)o1,-23.1%,5.9%,·,7.8%,?,23.1µM*
CN(C)c1ncnc2c1ncn2[C@H]1CN(Cc2ccc(-c3ccccc3)cc2)C[C@@H](CO)O1,·,4.8%,·,·,·,·
N/C(=N\OC(=O)c1ccc(Br)cc1)c1ccccc1,-1.9%,8.91µM*,0.0,-9.1%,2.8%,·
CCOc1ccc(NS(=O)(=O)c2ccc(-c3cc(C)no3)s2)cc1,16.9%,-0.1%,·,-10.9%,-1.0%,0.0%
Clc1ccc(/C=N/Nc2nnc(Cl)c3ccccc23)cc1,-2.7%,1.26µM*,-10.7,6.5%,-8.4%,-14.2%
